Inconclusive results are not listed. Active and inactive are the calls of the source. Calls come from the whole dose curve; as a rule, active = well fitted cell-killing curve with a large enough effect; inconclusive = small, poorly fitted or top-dose-only effect; inactive = flat fitted curve, though single readings scatter.
Assay: Cell Viability - LYMP2-023 (AID 975);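 note: cells exposed to compound for 24 hours at 37 °C; nearly all actives have a fitted effect of over 55% in size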
Conditions: LYMP2-023 lymphoblastoid cell viability; series mostly up to 92.2 µM
Method in brief: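 CellTiter-Glo luminescence after 30 min at room temperature; decrease in intracellular ATP reflects toxicity. Cells: human lymphoblastoid line, 2500/well, 24 hr compound exposure at 37 C. AC50 fitted to standard Hill equation from concentration-response.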
Potency is the fitted concentration of half-maximal effect.

| Compound | Potency |
| --- | --- |
| CCCCCCCCCCCC[N+](C)(C)CCOc1ccccc1 | 50.1 µM (active) |
| CC[n+]1c(-c2ccccc2)c2cc(N)ccc2c2ccc(N)cc21 | 15.8 µM (active) |
| CNC(=O)Oc1cccc2ccccc12 | inactive |
| CN(C)C(=S)SSC(=S)N(C)C | 0.316 µM (active) |
| COP(=O)(OC)OC=C(Cl)Cl | inactive |
| O=C(CCl)c1ccc(Cl)cc1Cl | 6.31 µM (active) |
| Oc1c(Br)cc(Br)cc1Br | inactive |

Assay: Cell Viability - LYMP2-025 (AID 976)
Conditions: LYMP2-025 lymphoblastoid cell viability; series mostly up to 92.2 µM
Method in brief: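 CellTiter-Glo luminescence (cellular ATP) after 24 h compound exposure at 37 C; LYMP2-025 human lymphoblastoid cells, 2500/well, complete medium. Tetraoctylammonium bromide positive control. AC50 by Hill equation fit of qHTS concentration-response.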

| Compound | Potency |
| --- | --- |
| CCCCCCCCCCCC[N+](C)(C)CCOc1ccccc1 | 50.1 µM (active) |
| CC[n+]1c(-c2ccccc2)c2cc(N)ccc2c2ccc(N)cc21 | 15.8 µM (active) |
| CNC(=O)Oc1cccc2ccccc12 | inactive |
| CN(C)C(=S)SSC(=S)N(C)C | 0.251 µM (active) |
| COP(=O)(OC)OC=C(Cl)Cl | inactive |
| O=C(CCl)c1ccc(Cl)cc1Cl | 7.94 µM (active) |
| Oc1c(Br)cc(Br)cc1Br | inactive |

From PubChem BioAssay (NCATS)
